Screens (PubChem)
PPC-1+TRAIL kill: kills PPC-1 cancer cells in the presence of TRAIL; cell killing (% activity), % at 4 µM or 5 µM; PPC-1 cells + TRAIL, ATPLite viability luminescence; actives 0.41% (n = 220,000);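 active = cell killing above 50% in the first pass at 4 µM, then a duplicate retest at 5 µM averaging 50% or more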
TWEAK Fn14 block: inhibitors of TWEAK-Fn14 interaction signaling. TWEAK-stimulated Fn14 reporter cells, luciferase luminescence, 8 h. inhibition, % at 10 µM. actives 2% (n = 360,000); in the data active = inhibition above about 50%
Platelet DG rel: platelet dense granule release activity. human platelet-rich plasma, SFLLRN dense granule ATP release, luminescence. inhibition, %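 (compounds screened at 7.5 µM in platelet-rich plasma)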. actives 0.22% (n = 300,000);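 active = mean replicate score, as percent of positive control, at or above 50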
TROY NFkB inh: TROY signaling inhibition. AID 1347056. actives 0.98% (n = 360,000). inhibition, % at 10 µM. Q293 LMP1-TROYcd NF-kB luciferase reporter, 4 h;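 active = compounds whose plate-normalised and pattern-corrected inhibition of the luciferase reporter signal at the single screening dose is 50% or more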
HSP90 inh: blocks HSP90-mediated luciferase refolding in reticulocyte lysate | inhibition, % at 5.6 µM | AID 1789 | Rabbit reticulocyte lysate, luciferase refolding luminescence, 3 h | actives 0.91% (n = 290,000);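 active = inhibition above the screen-wide mean plus 3 SD, computed separately per campaign, cut at about 16% in these data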;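 note: inhibitors lower the luminescence because luciferase stays unfolded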
C8 TRAIL sens: sensitizes caspase-8 expressing cells to TRAIL; NB7+C8 cells + TRAIL, ATPlite viability luminescence; inhibition (viability loss, TRAIL sensitization), % at 10 µM; actives 1% (n = 360,000); AID 624354;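 active = compounds causing at least 50% loss of cell viability in the single-dose screen, relative to plate controls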
Each line names hits and unclear results; the compound was inactive in the other large screens. In the library only some 3.5% were active in any assay of this set; here they are far more common.

Cc1nnsc1C(=O)N/N=C/c1c(F)cccc1Cl	none
CCN(C(=O)COC(=O)/C=C/c1c(C)nn(-c2ccccc2)c1C)c1c(N)n(Cc2ccccc2)c(=O)[nH]c1=O	none (no result: PPC-1+TRAIL kill, Platelet DG rel, HSP90 inh)
Cc1cc(Cl)c(S(=O)(=O)N2CCSCC2)cc1OCC(=O)NC1CCCCC1	TWEAK Fn14 block 61
CCCCCCCCCCCCCCCC[N+](C)(C)CC	C8 TRAIL sens 92 (no result: PPC-1+TRAIL kill, HSP90 inh)
CN(C)S(=O)(=O)c1cccc(NC(=O)CSc2nnnn2-c2ccccc2)c1	Platelet DG rel 49.8
COc1cccc(/C=N/Nc2ccccc2C(=O)O)c1O	none (no result: PPC-1+TRAIL kill)
Cc1ccc(Sc2ncnc(N)c2[N+](=O)[O-])cc1	none
CC(=O)c1ccc(NC(=O)c2noc3c2CCC3)cc1	TWEAK Fn14 block 94.5, TROY NFkB inh 54.0, HSP90 inh 21.3
CCOC(=O)Cc1csc(N/N=C\c2ccc(N(C)C)cc2)n1	TWEAK Fn14 block 72.8 (no result: PPC-1+TRAIL kill)
CCC(CC)C(=O)Nc1ccc(-c2cn3cccnc3n2)cc1	none (no result: PPC-1+TRAIL kill)
COc1ccc(-c2cc(=O)oc3cc(O)ccc23)cc1	TWEAK Fn14 block 64 (no result: PPC-1+TRAIL kill)
Cc1nc2ccccc2c2oc(C(=O)NCc3ccccn3)cc12	none
Cc1nnnn1/C(=C\c1ccccc1)C(=O)OCC(=O)NC(C)(C)C	TWEAK Fn14 block 50
Cc1ccc2nc(/C(C#N)=C\c3ccc([N+](=O)[O-])o3)[nH]c2c1	TWEAK Fn14 block 98.7, C8 TRAIL sens 80.7
C[C@H](CO)N1C[C@H](C)[C@H](CN(C)S(=O)(=O)c2ccc(F)cc2)OCc2cnnn2CCCC1=O	TWEAK Fn14 block 102 (no result: PPC-1+TRAIL kill, Platelet DG rel, HSP90 inh)
CCn1cc(Cl)c(C(=O)Nc2cccc(C(F)(F)F)c2)n1	none
CC1CC(C)(C)C2=NCCN21 (stereo not given)	none (no result: PPC-1+TRAIL kill, Platelet DG rel, HSP90 inh)
Oc1ccccc1N1CCN(C(=S)Nc2ccc(SC(F)F)cc2)CC1	none
CC(C)(C)c1ccc2c(c1)C(=O)c1ccccc1C2=O	TROY NFkB inh 52.5, C8 TRAIL sens 56.5
Oc1ccc(/C=N/N=C(c2ccccc2)c2ccccc2)c(O)c1O	none (no result: Platelet DG rel)
CCOc1ccc(S(=O)(=O)N(C)CC(=O)NCc2ccc3c(c2)OCO3)cc1	none (no result: PPC-1+TRAIL kill)
Cc1c(C(=O)NCc2cccnc2)oc2ccc(S(=O)(=O)N3CCC4(CC3)OCCO4)cc12	none
CCOC(=O)N1CCN(C(=O)CSc2ccc(-c3ccc(OC)c(OC)c3)nn2)CC1	none
CCN1CCN(c2ccc(S(=O)(=O)N3CCCCC3)cc2NC(=O)c2ccc([N+](=O)[O-])o2)CC1	C8 TRAIL sens 55.4 (no result: PPC-1+TRAIL kill, HSP90 inh)
COc1ccc(SC[C@H](Cc2ccccc2)N2CCN(C)CCC2=O)cc1	none (no result: HSP90 inh)
Cc1cc(C)cc(NC(=S)Nc2cccc3cnccc23)c1	none (no result: Platelet DG rel)
Cc1cc(C)cc(CC(Cc2nc3ccccc3[nH]2)c2nc3ccccc3[nH]2)c1 (stereo not given)	TWEAK Fn14 block 56, TROY NFkB inh 52
Cn1c(N)c(C(=O)CCl)c(=O)n(Cc2ccccc2)c1=O	C8 TRAIL sens 90
COC1(OC)C=CC(=O)C=C1NC(=O)c1ccccc1OC(C)=O	TWEAK Fn14 block 63 (no result: PPC-1+TRAIL kill, HSP90 inh)
CC1Cc2ccccc2N1c1ncnc2nc[nH]c12 (stereo not given)	TWEAK Fn14 block 60
CN(C)CC(CCC(CN(C)C)C(=O)c1ccccc1)C(=O)c1ccccc1 (stereo not given)	PPC-1+TRAIL kill 52, TWEAK Fn14 block 98, TROY NFkB inh 56
COC(=O)C1CCN(c2cc(=O)n(C3CCCCC3)c(=O)[nH]2)CC1	TWEAK Fn14 block 95 (no result: TROY NFkB inh)
Cc1cccc(NS(=O)(=O)c2cc(C(=O)OC(C)C(=O)NCc3ccc4c(c3)OCO4)ccc2C)c1 (stereo not given)	TWEAK Fn14 block 53
C[C@H](CO)N1C[C@H](C)[C@@H](CN(C)S(=O)(=O)c2cccc(F)c2)Oc2ncc(Br)cc2C1=O	none (no result: PPC-1+TRAIL kill, Platelet DG rel, HSP90 inh)
CCOc1cccc(C2/C(=C(/O)c3ccc4c(c3)CC(C)O4)C(=O)C(=O)N2Cc2cccnc2)c1 (stereo not given)	none (no result: PPC-1+TRAIL kill)
COc1ccc(/C=N/Nc2snc(SC)c2C#N)cc1OC	Platelet DG rel 51.9
CCN1/C(=C\C=C(C(C)=O)C(C)=O)Sc2ccccc21	none
CN(C)c1ccc(CC(=O)c2nc3ccccc3s2)cc1	TWEAK Fn14 block 78.0, TROY NFkB inh 75.7
Cc1ccnc(NC(=O)CCC(=O)c2cccs2)c1	TWEAK Fn14 block 92, TROY NFkB inh 68, C8 TRAIL sens 79 (no result: PPC-1+TRAIL kill, HSP90 inh)
COC(=O)c1ccc(NCc2cc(O)ccc2O)cc1O	TWEAK Fn14 block 83 (no result: PPC-1+TRAIL kill, Platelet DG rel, HSP90 inh)
COc1ccc(S(=O)(=O)N2CCCCCC2)cc1NC(=O)CCCOc1ccccc1	none (no result: PPC-1+TRAIL kill, Platelet DG rel, HSP90 inh)
CCC(=O)Nc1nc(-c2ccc3c(c2)OCCO3)cs1	none
CCN1CCN(c2cc(C)c3cc(NC(=S)N4CCCC(C)C4)ccc3n2)CC1 (stereo not given)	TWEAK Fn14 block 86, TROY NFkB inh 83, HSP90 inh 31
Cc1ccc2ccccc2c1C(O)c1ncc(-c2ccc(Cl)cc2)[nH]1 (stereo not given)	none (no result: PPC-1+TRAIL kill, Platelet DG rel, HSP90 inh)
c1ccc(OCCNc2ccn3nc(-c4ccc(OCCN5CCOCC5)cc4)cc3n2)cc1	TWEAK Fn14 block 54 (no result: PPC-1+TRAIL kill, Platelet DG rel, HSP90 inh)
COc1ccc(OC)c(NC(=O)N2CCCc3ccccc32)c1	TROY NFkB inh 75.8 (no result: PPC-1+TRAIL kill)
COC(=O)c1ccc(/C=C(\C#N)c2ccccn2)cc1	C8 TRAIL sens 52
Clc1ccccc1/C=C/C=N/Nc1nc(N2CCOCC2)nc(N2CCOCC2)n1	none
CC1(C)N=C(N)N=C(N)N1CCCCc1ccccc1	C8 TRAIL sens 67.0 (no result: PPC-1+TRAIL kill, Platelet DG rel, HSP90 inh)
N/C(=N\OC(=O)c1ccc2ccccc2c1)c1ccncc1	none
O=C(CSc1nnc2ccc(-c3ccccc3)nn12)NCC1CCCO1 (stereo not given)	none
COc1cc2c(c3oc(-c4ccccc4)cc(=O)c13)C=CC(C)(C)O2	TWEAK Fn14 block 64
CC(C)(C)S(=O)N1Cc2cc(=O)n(Cc3ccccc3)cc2[C@H]1CCO (stereo not given in full)	none (no result: PPC-1+TRAIL kill, Platelet DG rel, HSP90 inh)
CCOc1ccc(NC(=O)CN(C)C(=O)CN2C(=O)c3ccc([N+](=O)[O-])cc3C2=O)cc1OCC	none (no result: PPC-1+TRAIL kill, Platelet DG rel, HSP90 inh)
CN1/C(=C/C=N/NC(=O)c2ccc([N+](=O)[O-])cc2)C(C)(C)c2ccccc21	none
CCn1cc(Cl)c(C(=O)Nc2ccc3c(c2)OCCO3)n1	C8 TRAIL sens 52
CCc1ccc(OCC(=O)N/N=C/c2ccc(OS(=O)(=O)c3ccc(C)cc3)c(OC)c2)cc1	none
CC(C)N1CCC2(CC1)N=C(c1ccc3c(c1)OCO3)CC(c1cc(Cl)ccc1O)N2 (stereo not given)	TWEAK Fn14 block 50.7
CN(C(=O)COC(=O)c1nc(Cl)c(Cl)c(Cl)c1Cl)C1CCS(=O)(=O)C1 (stereo not given)	TWEAK Fn14 block 94, TROY NFkB inh 57
COc1ccc(S(=O)(=O)N2CCOCC2)cc1NC(=O)CSc1nnc2n1CCCCC2	none (no result: PPC-1+TRAIL kill, Platelet DG rel, HSP90 inh)
CCN(CC(=O)Nc1cc(Cl)ccc1C)C(=O)c1ccc(=O)n(Cc2ccccc2)n1	none (no result: PPC-1+TRAIL kill)
COC(=O)C(CO)Nc1ncnc2onc(-c3ccc(F)cc3)c12 (stereo not given)	none (no result: PPC-1+TRAIL kill)
